Data taken from PubChem BioAssay (NCATS).
Records with an inconclusive call do not appear. Activity calls are given as the source filed them. Calls come from the whole dose curve; as a rule, active = well fitted cell-killing curve with a large enough effect; inconclusive = small, poorly fitted or top-dose-only effect, or effect the other way; inactive = flat fitted curve, though single readings scatter.

Legend:
Experiment in all cases: Primary qHTS to identify gynecologic anti-cancer compounds using libraries of approved drugs and bioactive compounds (AID 1345084); note: nearly all actives have a fitted effect of over 55% in size
[1] = test system: C33A; settings: Gynecologic cancer cell panel viability, ATPlite luminescence, 48 h; series mostly up to 57.5 µM
Outline: (§1)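 Luminescence from the ATPlite ATP-monitoring reagent indicates viable cell number; lower signal means cytotoxicity. Cells received compound 16 h after seeding and were exposed for 48 h across five concentrations.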

[2] = test system: CAOV3; settings: Gynecologic cancer cell panel viability, ATPlite luminescence, 48 h; series mostly up to 57.5 µM
Outline: as §1

[3] = test system: CASKI; settings: Gynecologic cancer cell panel viability, ATPlite luminescence, 48 h; series mostly up to 57.5 µM
Outline: as §1

[4] = test system: Es-2; settings: Gynecologic cancer cell panel viability, ATPlite luminescence, 48 h; series mostly up to 57.5 µM
Outline: as §1

[5] = test system: HeLa; settings: Gynecologic cancer cell panel viability, ATPlite luminescence, 48 h; series mostly up to 57.5 µM
Outline: as §1

[6] = test system: Hek293T; settings: Gynecologic cancer cell panel viability, ATPlite luminescence, 48 h, control line for the selectivity index; series mostly up to 57.5 µM
Outline: as §1

[7] = test system: JEG-3; settings: Gynecologic cancer cell panel viability, ATPlite luminescence, 48 h; series mostly up to 57.5 µM
Outline: as §1

[8] = test system: OV90; settings: Gynecologic cancer cell panel viability, ATPlite luminescence, 48 h; series mostly up to 57.5 µM
Outline: as §1

[9] = test system: PA-1; settings: Gynecologic cancer cell panel viability, ATPlite luminescence, 48 h; series mostly up to 57.5 µM
Outline: as §1

[10] = test system: SKOV3; settings: Gynecologic cancer cell panel viability, ATPlite luminescence, 48 h; series mostly up to 57.5 µM
Outline: as §1

[11] = test system: Tov-21-G; settings: Gynecologic cancer cell panel viability, ATPlite luminescence, 48 h; series mostly up to 57.5 µM
Outline: as §1

[12] = test system: Tov112D; settings: Gynecologic cancer cell panel viability, ATPlite luminescence, 48 h; series mostly up to 57.5 µM
Outline: as §1

Measured: Potency

Nc1nc2c(ncn2[C@@H]2O[C@H](CO)[C@@H](O)[C@H]2O)c(=O)[nH]1
inactive: [1] | [2] | [3] | [4] | [5] | [6] | [7] | [8] | [9] | [10] | [11] | [12]

C=C1CC[C@@H]2[C@](C)(CO[C@@H]3O[C@H](CO)[C@@H](O)[C@H](O)[C@H]3O)[C@H](O)CC[C@@]2(C)[C@@H]1C/C=C1/C(=O)OC[C@H]1O
inactive: [1] | [2] | [3] | [4] | [5] | [6] | [7] | [8] | [9] | [10] | [11] | [12]

Nc1nc2c(ncn2[C@@H]2O[C@@H]3COP(=O)(O)O[C@H]3[C@H]2O)c(=O)[nH]1
inactive: [1] | [2] | [3] | [4] | [5] | [6] | [7] | [8] | [9] | [10] | [11] | [12]

c1ccc(-c2ncc(CN3CCN(c4ncccn4)CC3)[nH]2)cc1
inactive: [1] | [2] | [3] | [4] | [5] | [6] | [7] | [8] | [9] | [10] | [11] | [12]

CC1=CC(=O)CC2C1(O)CCC(C)C21CC(c2ccoc2)OC1=O (stereo unspecified)
inactive: [1] | [2] | [3] | [4] | [5] | [6] | [7] | [8] | [9] | [10] | [11] | [12]

CC(C)CC(=O)O[C@@H]1OC=C(CO[C@@H]2O[C@H](CO)[C@@H](O)[C@H](O)[C@H]2O)[C@H]2[C@@H]3O[C@H]3[C@@](O)(CO)[C@@H]12
inactive: [1] | [2] | [3] | [4] | [5] | [6] | [7] | [8] | [9] | [10] | [11] | [12]

O=C(O)c1cc(I)ccc1NC(=O)[C@H](Cc1ccccc1)NCc1ccccc1
inactive: [1] | [2] | [3] | [4] | [5] | [6] | [7] | [8] | [9] | [10] | [11] | [12]

CC(O)CCC1C(CO[C@@H]2O[C@H](CO)[C@@H](O)[C@H](O)[C@H]2O)CC(O)CC1(C)C (stereo partly specified)
inactive: [1] | [2] | [3] | [4] | [5] | [6] | [7] | [8] | [9] | [10] | [11] | [12]
